# Screens as filed in PubChem.
# KLF5 inhibitor: KLF5 expression inhibitors, primary screen, DLD-1 cells, luminescence. DLD-1 KLF5 promoter-luciferase reporter. inhibition, % at 5 µM. actives 0.23% (n = 290,000). AID 1700, 2009;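 active = inhibition above a per-plate limit of that plate's mean compound inhibition plus 3 SD, cut at about 60% in these data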;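 also: 0% = DMSO wells and 100% = LY294002 at 200 µM; higher means less KLF5 promoter-driven luciferase light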
# APP 5UTR inh: inhibitors of APP translation via 5'UTR reporter, primary screen, APP 5'UTR luciferase, SH-SY5Y cells. SH-SY5Y APP 5'UTR-luciferase reporter, luminescence. inhibition, % at 2 µM. actives 0.82% (n = 190,000). AID 1285, 2008;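 active = inhibition above a set limit, derived from the sample mean plus 3 SD, cut at about 45% in these data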
# Ba/F3 V617F tox: reduced viability of JAK2V617F-dependent Ba/F3 cells, primary screen, JAK2V617F inhibitor project, cell-based, Ba/F3 EpoR-JAK2V617F, luminescence; ATP luminescence; inhibition, % at 5.6 µM; actives 1.1% (n = 220,000);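 active = inhibition above the campaign mean plus 3 SD over all tested compounds, cut at about 24% in these data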;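 also: cytokine-independent growth of Ba/F3 cells driven by EpoR plus mutant JAK2; 0% = DMSO-treated cells and 100% = JAK inhibitor I control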
# IEC-6 tox: cytotoxicity in IEC-6 intestinal epithelial cells, primary screen, cytotoxicity control for KLF5 inhibitor project, cell-based, luminescence | IEC-6 cytotoxicity, luminescence viability | inhibition, % at 5 µM | actives 0.78% (n = 290,000); in the data active = inhibition above about 22%;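 also: 0% = plate median of test compound wells and 100% = cytotoxic reference compound wells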
# aSyn 5UTR inh: MLPCN primary screen, SNCA 5' untranslated region; alpha-synuclein 5'UTR reporter, inhibitor activity; inhibition, % (tested at 7.5 µM); actives 0.82% (n = 300,000); in the data active = inhibition above about 60%;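 also: H4 neuroglioblastoma cells stably carrying SNCA 5'UTR luciferase fusion; 0% = DMSO wells and 100% = positive control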
# BaF3 parental: parental Ba/F3 cell viability inhibition, counter-screen for JAK2V617F inhibitor project, murine pro-B, CellTiter-Glo luminescence. CellTiter-Glo ATP luminescence. inhibition, % at 5.6 µM. actives 1.1% (n = 220,000). AID 1486, 2009;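 active = inhibition above a per-campaign cutoff, the mean inhibition of all tested compounds plus 3 SD, cut at about 27% in these data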;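 also: 0% = DMSO wells and 100% = JAK Inhibitor I control wells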
# The depositor's hits bear a star; x = not tested or not shown. The list is not random: actives were taken first. Their share in the collection is about 2.2%.
SMILES,KLF5 inhibitor,APP 5UTR inh,Ba/F3 V617F tox,IEC-6 tox,aSyn 5UTR inh,BaF3 parental
CN(C)S(=O)(=O)N(CC(=O)Nc1ccc2ccccc2c1)c1ccccc1,-27.1,-9.1,-1.4,1.6,-32.2,0.7
Cc1c(CCC(=O)N[C@@H](C)C(=O)O)c(=O)oc2cc3oc4c(c3cc12)CCCC4,-19.7,x,x,6.3,70.7*,x
O=C(COc1ccccc1-c1ccccc1)N/N=C/c1ccncc1,2.5,-19.0,-4.1,1.7,18.7,-0.4
CCC(C)(C)C1CCC2(CC1)NC(=O)N(CC(=O)N(C)CC(=O)Nc1ccccc1C(F)(F)F)C2=O (configuration not stated),-3.8,x,x,-2.8,5.2,x
CC(=O)c1cccc(N(CC(=O)NC2CCCCC2)C(=O)CNC(=O)c2cccs2)c1,-4.7,x,x,1.8,3.5,x
COc1ccc(CCC(=O)NNC(=O)Nc2ccc(C(C)=O)cc2)cc1,-12.1,x,x,-4.1,-23.2,x
CCC(CO)NCc1ccc(-c2ccccc2)cc1 (configuration not stated),-17.0,1.1,-2.8,-0.2,-12.9,5.2
COc1cc(/C=N/NS(=O)(=O)c2ccc(C)cc2)ccc1OCc1cccc(C(=O)O)c1,34.0,31.4,-1.0,-5.0,89.8*,0.4
CCOC(=O)CNC(=O)Cn1cnc2c(nnn2-c2ccc(F)cc2)c1=O,5.8,-5.8,-3.7,1.5,1.4,95.8*
Cc1ccc(CNC(=O)CCc2nnc3ccc(N4CCC5(CC4)OCCO5)nn23)cc1,4.2,x,x,-1.4,17.5,x
C(=C1/CCCC2=C1Nc1ncnn1C2c1ccccc1)/c1ccccc1 (configuration not stated),0.6,33.6,54.9*,26.4*,-42.2,54.2*
CCOC(=O)c1cccc(N2C(N)=NC(N)=NC2(C)C)c1,8.8,5.5,73.2*,-0.8,-4.1,96.1*
CC1(C)CC(N2CCN(c3ccccc3)CC2)=CC(=[N+]2CCCC2)C1,-3.7,-8.6,85.4*,14.4,-3.0,75.3*
Cc1ccc(CSc2nnc(-c3ccco3)o2)cc1,-102.2,-53.3,-2.1,-2.6,-153.9,1.1
Cc1ccc(/C=C2\SC(=S)N(CCCC(=O)Nc3cccnc3)C2=O)cc1,57.0,x,x,-3.1,79.1*,x
CCCCCNc1nc2sc3c(c2c(=O)n1-c1cccc(Cl)c1)CCN(C)C3,-9.7,x,76.3*,4.8,x,67.8*
Cc1ccc(S(=O)(=O)N(CC(=O)N2CCOCC2)c2ccc(C(C)C)cc2)cc1,3.8,x,x,-13.1,1.9,x
CCOc1ccc2c(c1)OC(c1ccc(C)cc1)(C(F)(F)F)NC2=O (configuration not stated),-7.4,94.7*,58.0*,42.4*,95.8*,51.3*
CC(=O)c1cn(CC(=O)Nc2c(C)cccc2C)c2ccccc12,2.6,13.2,33.2*,6.3,8.3,42.9*
S=c1[nH]nc(-c2ccc(Cl)cc2)n1/N=C/c1ccco1,-22.5,x,-0.5,1.1,9.4,-0.4
CN(C)c1cc[n+](Cc2c(Cl)cccc2Cl)cc1,5.5,1.6,98.2*,-5.1,7.5,80.3*
CCCCNC(C(=O)Nc1cccc(S(=O)(=O)N2CCOCC2)c1)c1ccccc1 (configuration not stated),15.1,-3.7,-0.1,-6.5,2.8,35.9*
COC(=O)C(O)(CC(=O)Nc1cccc(SC)c1)C(F)(F)F (configuration not stated),-35.0,-11.6,-2.5,-1.4,25.8,2.4
CC(C)(C)c1cc(C(=O)N/N=C/c2ccccc2O)n(-c2ccccc2)n1,-12.3,66.0*,-5.1,-0.1,62.4*,0.5
Cc1ccccc1NC(=O)Cc1nc(COC(=O)CNS(=O)(=O)c2cccc(Br)c2)cs1,-30.5,x,x,-2.5,2.6,x
SMILES,KLF5 inhibitor,APP 5UTR inh,Ba/F3 V617F tox,IEC-6 tox,aSyn 5UTR inh,BaF3 parental
Cc1cc(-n2c(C)cc(C(=O)CSc3nnc4sc5ccccc5n34)c2C)no1,15.1,-7.2,-1.8,-3.2,-3.6,1.4
COC(=O)c1cc(NC(=O)c2c(Cl)nc3sccn23)cc(C(=O)OC)c1,3.4,5.2,1.2,-1.7,79.5*,4.1
O=C(CSc1ncnc2nc[nH]c12)c1ccccc1,-67.2,-33.8,8.1,7.5,-86.9,23.7
c1ccc(-c2noc(-c3ccc4ccccc4c3)n2)cc1,36.9,-149.7,-1.7,2.2,76.6*,-0.3
Oc1c(C(c2ccc(Cl)cc2)N2CCCC2)cc(Cl)c2cccnc12 (configuration not stated),50.6,11.1,4.5,-2.3,33.1,11.7
Cc1cccc(N2CCN(C(=S)Nc3ccc4nc(N5CCN(C)CC5)cc(C)c4c3)CC2)c1C,-24.1,86.9*,-2.0,-1.1,95.2*,2.5
CC(=O)Oc1c(C)c(=O)n(C)c2ccccc12,-12.2,-16.4,66.0*,0.0,-8.2,42.3*
Cc1cccc(-c2c3c(nc4c2c(=O)n(C)c(=O)n4C)-c2ccccc2C3O)c1 (configuration not stated),x,x,x,x,-4.4,x
CC(C)(C)NC(=O)CCN(/N=C/c1ccccc1F)C1=NS(=O)(=O)c2ccccc21,-42.7,x,x,-8.1,-3.1,x
CCCCC(=O)OCC(=O)Nc1cccc(S(=O)(=O)NC2=NCCCCC2)c1,2.8,-7.0,5.3,2.3,3.1,9.8
COC(=O)c1ccc(CSc2nnc(Nc3ccccc3OC)s2)o1,-3.7,-20.2,0.2,7.7,7.9,40.7*
CCOc1ccc2nc3cc(NCc4ccc(OC)cc4)ccc3c(N)c2c1,8.3,x,x,-2.0,108.6*,x
COC(=O)c1ccc(CSc2nnc(Nc3ccc(OC)cc3)s2)o1,-25.7,26.2,-1.4,3.6,10.9,2.8
O=C(CSc1ncnc2nc[nH]c12)c1ccc([N+](=O)[O-])cc1,-2.3,x,35.8*,14.9,10.4,22.8
CCN1/C(=C/C(C)=C/c2sc3ccccc3[n+]2CC)Sc2ccccc21,-18.6,66.9*,100.4*,17.7,99.7*,74.6*
Nc1nc(N)c2cc(Sc3ccc4ccccc4c3)ccc2n1,26.3,x,95.7*,80.9*,96.1*,101.2*
FC(F)Oc1ccc(-n2cc(-c3ccc(Cl)cc3)[n+]3c2CCCCC3)cc1,16.4,x,53.7*,2.3,-10.5,62.3*
COc1cc(C)c(Cc2cnc(N)nc2N)cc1OC,-16.1,x,32.8*,-8.2,-2.2,-2.0
CCCOC(=O)C(C)n1cnc2sc(C)c(C)c2c1=O (configuration not stated),-22.2,10.3,-6.0,-0.8,-13.2,46.5*
Cc1cc(C)nc(/N=C(\N)Nc2ccc(SC(F)F)cc2)n1,-34.2,x,4.4,7.1,-25.8,-9.3
